Experimental data taken from PubChem BioAssay (NCATS).
Values joined by “and” are separate entries in the source; they are usually repeats but may differ in a detail not shown here. Equal values may be shown once. Records with an inconclusive call do not appear. Active and inactive are the calls of the source. Unless noted, calls follow the shape of the dose curve; as a rule, active = well fitted curve in either direction with a large enough effect (not every such curve was filed as active); inconclusive = small, poorly fitted or top-dose-only effect, or another doubt; inactive = flat fitted curve, though single readings scatter.

What was measured:
[1] = AP1 Signaling Pathway (AID 357); conditions: ME-180 AP-1-bla reporter, EGF-induced, beta-lactamase ratio, 5 h; at 17.2 µM (top of the series) unless noted; also: % is scaled to controls: 0 for no effect and ±100 for the full control effect
How it was run: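 AP-1-bla ME-180 cells with beta-lactamase reporter under AP-1 response element, stimulated with EC50 EGF; compounds titrated, 5 hours at 37 degrees Celsius. CCF4 read at 460/530 nm ratio; positive and negative modulators judged by AC50.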

[2] = NFAT Signaling Pathway (AID 444); conditions: Jurkat NFAT-bla M1, carbachol, beta-lactamase ratio, 5 h; at 17.2 µM (top of the series) unless noted;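 also: carbachol stimulus at about its EC50 of 1 µM final; % is scaled to controls: 0 for no effect and ±100 for the full control effect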
How it was run: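 Read-out: CCF4 FRET ratio (460 nm/530 nm) after 1 h RT dye loading, used for %activity and AC50 from titration series. Cells: Jurkat NFAT-β-lactamase/M1 line, treated with compound plus 1 uM carbachol for 5 h, 37 °C.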

[3] = Stat Signaling Pathway (AID 446); conditions: ME-180 (cervical carcinoma) SIE beta-lactamase reporter, IL-6 stimulated, 5 h; at 17.2 µM (top of the series) unless noted;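 also: ME-180 cervical cancer cells given 40 pM IL-6 alongside compound; SIE-controlled beta-lactamase reporter measured as 460/530 nm FRET emission ratio; % is scaled to controls: 0 for no effect and ±100 for the full control effect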
How it was run: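 FRET read-out (405 nm excitation, 460/530 nm emission) of a beta-lactamase reporter under a STAT-inducible element in ME-180 cervical carcinoma cells. Cells with compound receive 40 pM IL-6 for 5 h. Values are normalised to AC90 stimulation and AC90 JAK-inhibitor controls.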

[4] = molecular target: Glucocorticoid receptor (Homo sapiens) (UniProt P04150); test: GR-GFP Redistribution (AID 450;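 active = compounds whose dose series gives a full or clear partial fitted curve of increased nuclear translocation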; also: potency is read from the fitted curve at half-maximal effect); conditions: U2OS GR-GFP nuclear translocation, laser cytometry, 2 h
Sequence of Glucocorticoid receptor (Homo sapiens) (P04150 whole entry, looked up, the tested form may be a part): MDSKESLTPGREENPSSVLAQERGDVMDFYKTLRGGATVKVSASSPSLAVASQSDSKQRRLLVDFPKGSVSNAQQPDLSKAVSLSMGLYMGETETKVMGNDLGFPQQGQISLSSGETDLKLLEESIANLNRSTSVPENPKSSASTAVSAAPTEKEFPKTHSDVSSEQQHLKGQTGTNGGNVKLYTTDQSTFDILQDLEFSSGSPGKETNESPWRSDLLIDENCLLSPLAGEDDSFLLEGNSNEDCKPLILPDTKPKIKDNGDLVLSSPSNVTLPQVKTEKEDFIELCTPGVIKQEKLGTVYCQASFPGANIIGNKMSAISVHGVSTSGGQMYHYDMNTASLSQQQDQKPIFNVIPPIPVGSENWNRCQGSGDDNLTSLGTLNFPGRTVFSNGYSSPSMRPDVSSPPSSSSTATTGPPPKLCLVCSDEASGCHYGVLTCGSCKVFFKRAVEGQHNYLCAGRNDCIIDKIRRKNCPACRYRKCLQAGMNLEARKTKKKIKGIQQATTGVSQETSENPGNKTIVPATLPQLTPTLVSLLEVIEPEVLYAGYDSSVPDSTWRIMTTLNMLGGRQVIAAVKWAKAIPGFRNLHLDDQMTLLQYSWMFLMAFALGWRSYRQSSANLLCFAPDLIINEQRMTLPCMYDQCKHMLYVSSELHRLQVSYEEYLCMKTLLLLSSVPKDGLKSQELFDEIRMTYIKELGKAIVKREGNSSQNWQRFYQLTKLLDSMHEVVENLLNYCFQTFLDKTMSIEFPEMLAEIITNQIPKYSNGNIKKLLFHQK

[5] = molecular target: Glucocorticoid receptor (Homo sapiens) (UniProt P04150); test: GR-EFC Redistribution (AID 451; calls by dose curve; also: potency is read from the fitted curve at half-maximal effect); conditions: CHO-K1 GR-EFC translocation, beta-gal luminescence, 2 h
How it was run: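 Translocation of GR-ED fusion to nuclear EA restores b-gal, read by luminescence after 1 h room-temperature detection. Engineered CHO-K1 biosensor cells, 1,000/well, exposed 2 h at 37 C to titrations up to 46 uM final.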

[6] = molecular target: Mitogen-activated protein kinase 10 (Mus musculus) (UniProt Q61831); test: JNK3 AlphaScreen Assay (AID 530);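 also: kinase came from lysate of stimulated human HepG2 cells; signal reports phosphorylation of biotinylated GST-cJun 1-79 at Ser73 with 10 µM ATP; % is scaled to controls: 0 for no effect and ±100 for the full control effect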
How it was run: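 Kinase buffer: 20 mM Tris-HCl pH 7.6, 10 mM MgCl2, 1 mM DTT, 0.1 mM Na3VO4, 0.01% Tween-20; ATP 10 uM. Substrate biotin-GST-cJun(1-79), enzyme from activated HepG2 lysates. Detection by Ser73 phospho-antibody AlphaScreen.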

[7] = molecular target: 3',5'-cyclic-AMP phosphodiesterase 4B (Homo sapiens) (UniProt Q07343); test: qHTS Assay for Inhibitors of PDE-IV (AID 607; active = well fitted activation curve with a large enough effect in the main read-out, with a control signal flat, not every such curve was filed as active; also: % of control where 0% means no effect)
Sequence of 3',5'-cyclic-AMP phosphodiesterase 4B (Homo sapiens) (Q07343 whole entry, looked up): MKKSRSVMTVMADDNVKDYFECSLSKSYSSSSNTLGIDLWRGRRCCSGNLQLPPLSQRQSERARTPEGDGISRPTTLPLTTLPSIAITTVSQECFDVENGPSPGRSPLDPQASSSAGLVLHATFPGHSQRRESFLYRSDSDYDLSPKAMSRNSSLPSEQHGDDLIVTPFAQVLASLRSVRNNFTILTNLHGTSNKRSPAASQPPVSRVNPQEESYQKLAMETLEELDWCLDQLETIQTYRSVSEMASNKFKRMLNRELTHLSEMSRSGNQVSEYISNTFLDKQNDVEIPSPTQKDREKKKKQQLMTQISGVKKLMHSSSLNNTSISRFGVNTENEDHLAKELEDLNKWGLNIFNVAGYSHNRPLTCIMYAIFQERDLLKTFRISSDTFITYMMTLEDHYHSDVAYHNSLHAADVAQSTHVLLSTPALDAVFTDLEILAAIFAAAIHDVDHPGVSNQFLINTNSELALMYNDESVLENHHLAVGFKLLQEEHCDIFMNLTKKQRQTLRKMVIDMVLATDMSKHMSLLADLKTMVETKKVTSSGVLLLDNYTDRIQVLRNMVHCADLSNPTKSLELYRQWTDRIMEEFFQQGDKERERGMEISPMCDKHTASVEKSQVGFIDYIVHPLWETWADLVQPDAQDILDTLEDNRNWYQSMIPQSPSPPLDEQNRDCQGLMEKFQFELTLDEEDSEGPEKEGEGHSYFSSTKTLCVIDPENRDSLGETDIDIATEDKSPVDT
How it was run: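 Cell-based read-out of cAMP via a modified cyclic nucleotide-gated channel and membrane potential dye (535/590 nm) in HEK293 cells expressing PDE4 endogenously. Compounds tested up to 22.9 uM final; 100 uM RO 20-1724 reference.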

[8] = Cell Viability - BJ (AID 421; calls by dose curve;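 also: potency is read from the fitted curve at half-maximal effect; cells exposed to compound for 40 hours at 37 °C before readout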); conditions: BJ fibroblast viability, qHTS
How it was run: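 Cytotoxicity as drop in intracellular ATP (CellTiter-Glo, 20 min RT) after 40 hr compound exposure of BJ fibroblasts at 37 °C. Titrations scaled between DMSO and 100 uM tamoxifen, Hill-fitted for AC50.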

[9] = Cell Viability - Jurkat (AID 426;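 active = dose-dependent loss of cell ATP signal giving a full or clear fitted curve, ranked by lower potency value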;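 also: potency is read from the fitted curve at half-maximal effect; cells exposed to compound for 40 hours at 37 °C before ATP read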); conditions: qHTS
How it was run: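 Luminescent ATP read-out (CellTiter-Glo, 20 min at room temperature) after 40 hr compound exposure at 37 °C of Jurkat E6-1 cells, 5000/well. Decreased ATP taken as cytotoxicity; AC50 from standard Hill equation.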

[10] = Cell Viability - Hek293 (AID 427;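 active = compounds whose dose-response curve shows a full or clear partial loss of cell viability, called from curve shape rather than a numeric limit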;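 also: potency is read from the fitted curve at half-maximal effect; cells exposed to compound for 40 hours at 37 °C before reading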); conditions: qHTS
How it was run: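 Luminescent ATP content (CellTiter-Glo, 20 min at room temperature) was measured after a 40 hr, 37 °C compound exposure of HEK293 cells. AC50 values came from Hill-equation fits of qHTS concentration-response data normalized to DMSO and 100 uM tamoxifen.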

[11] = Cell Viability - HepG2 (AID 433; calls by dose curve;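 also: potency is read from the fitted curve at half-maximal effect; potency for ATP loss meaning cytotoxicity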); conditions: qHTS
How it was run: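 Cytotoxicity is scored as loss of intracellular ATP in HepG2 cells exposed to compounds for 40 h. Concentration-response curves, normalized to DMSO and 100 uM tamoxifen, give AC50 values.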

[12] = Cell Viability - SK-N-SH (AID 435; calls by dose curve; also: potency is read from the fitted curve at half-maximal effect); conditions: SK-N-SH neuroblastoma cell viability qHTS
How it was run: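 Cells seeded at 1500 per well and incubated 5 hr at 37 °C. Compound added, then 40 hr at 37 °C. CellTiter-Glo added, 20 min at room temperature, luminescence read.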

[13] = Cell Viability - N2a (AID 540; active = well fitted curve in the direction sought with a large enough effect; an effect the other way counts as inactive or inconclusive;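 also: plate controls were DMSO alone for no effect and tamoxifen control for full effect; nearly all actives have a fitted effect of over 45% in size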); conditions: N2a mouse neuroblastoma cell viability; activity change, negative = cytotoxicity: at 92.2 µM (top of the series)
How it was run: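 N2a mouse neuroblastoma, 1500 cells/well, 5 hr settle; compound 40 hr, 37 °C; CellTiter-Glo 20 min RT; luminescence; Hill-fit AC50.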

[14] = Cell Viability - NIH 3T3 (AID 541; active = well fitted curve in the direction sought with a large enough effect; an effect the other way counts as inactive or inconclusive;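 also: plate controls were DMSO alone for no effect and tamoxifen positive control for full effect; nearly all actives have a fitted effect of over 25% in size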); conditions: NIH 3T3 cell viability, qHTS; activity change, negative = cytotoxicity: at 92.2 µM (top of the series)
How it was run: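 qHTS format; 40 hr compound exposure, 37 °C; CellTiter-Glo luminescence (cellular ATP) read-out after 20 min at RT. Decrease in ATP = cytotoxicity; AC50 from standard Hill fit.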

[15] = Cell Viability - HUV-EC-C (AID 542; active = well fitted curve in the direction sought with a large enough effect; an effect the other way counts as inactive or inconclusive; also: % is scaled to controls: 0 for no effect and ±100 for the full control effect; nearly all actives have a fitted effect of over 35% in size)
How it was run: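 Luminescent ATP read-out (CellTiter-Glo, 20 min room temperature) after 40 hr compound treatment of HUV-EC-C cells at 37 °C. Concentration-response data fitted with the standard Hill equation to give AC50; tamoxifen and doxorubicin served as positive controls.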

[16] = Cell Viability - H-4-II-E (AID 543; active = well fitted curve in the direction sought with a large enough effect; an effect the other way counts as inactive or inconclusive; also: % is scaled to controls: 0 for no effect and ±100 for the full control effect; nearly all actives have a fitted effect of over 35% in size)
How it was run: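 qHTS, rat hepatoma H-4-II-E, 1500 cells/well; 40 hr compound exposure, 37 °C; CellTiter-Glo ATP luminescence after 20 min RT; AC50 by standard Hill fit.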

[17] = Cell Viability - Renal Proximal Tubule (AID 545; active = well fitted curve in the direction sought with a large enough effect; an effect the other way counts as inactive or inconclusive;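 also: 0% = DMSO only and -100% = 100 µM tamoxifen; nearly all actives have a fitted effect of over 40% in size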)
How it was run: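 Cytotoxicity is scored as a concentration-dependent drop in cellular ATP in primary rat renal proximal tubule cells exposed for 40 hr. AC50 derives from Hill modelling.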

[18] = Cell Viability - Mesenchymal (AID 546; active = well fitted curve in the direction sought with a large enough effect; an effect the other way counts as inactive or inconclusive;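 also: cells exposed to compound for 40 hours before reading; 0% = DMSO only and -100% = 100 µM tamoxifen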)
How it was run: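 CellTiter-Glo luminescence (intracellular ATP, 20 min room temperature) after 40 hr compound exposure at 37 °C of 1000 glomerulus-derived human kidney mesenchymal cells/well; AC50 values obtained by fitting qHTS concentration-response data to the Hill equation.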

[19] = Cellular Toxicity (caspase-3) HepG2 (AID 654; active = well fitted curve in the direction sought with a large enough effect; an effect the other way counts as inactive or inconclusive;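 also: cells exposed to compound for 16 hours before reading; 0% = DMSO alone and 100% = caspase signal from 100 µM tamoxifen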)
How it was run: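 Luminescent Caspase-Glo 3/7 readout after 16 hr compound exposure of human hepatocellular carcinoma HepG2 cells at 37 °C; qHTS concentration-response, normalized DMSO = 0%, 100 uM tamoxifen = 100%; AC50 by standard Hill equation.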

[20] = Cellular Toxicity (caspase-3) Jurkat (AID 655; active = well fitted curve in the direction sought with a large enough effect; an effect the other way counts as inactive or inconclusive;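 also: cells exposed to compound for 16 h at 37 °C before reading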)
How it was run: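 Caspase 3/7 activation is scored as increased luminescence in Jurkat cells cultured with compound for 16 hours in complete medium. AC50 values come from Hill fits of qHTS concentration-response data normalized to DMSO and 100 uM tamoxifen controls.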

COc1cc(NS(=O)(=O)c2ccc(N)cc2)nc(OC)n1
inactive: activity change, negative = inhibition [1] 1.62% and 1.87% | activity change, negative = inhibition [2] -19.2% | activity, negative = inhibition [3] 9.03% and -4.46% | Potency [4] > 20.6 µM | Potency [5] > 20.6 µM | Potency [6] | outcome [7]

N[C@@H](C(=O)N[C@@H]1C(=O)N2C(C(=O)O)=C(Cl)CS[C@H]12)c1ccccc1
inactive: activity change, negative = inhibition [1] 0.208% | activity change, negative = inhibition [2] 7.31% | activity, negative = inhibition [3] 1.22% | Potency [4] > 20.6 µM

NNC(=O)c1ccncc1
inactive: activity change, negative = inhibition [1] 11.8% and 7.05% | Potency [8] > 92 µM | Potency [9] > 92 µM | Potency [10] > 92 µM | Potency [11] > 92 µM | Potency [12] > 92 µM | activity change, negative = inhibition [2] -9.4% and 6.65% | activity, negative = inhibition [3] 3.44% and 12.3% | Potency [4] > 20.6 µM | Potency [5] > 20.6 µM | Potency [6] | Potency [13] | activity change, negative = cytotoxicity [14] -5.93% | Potency [15] | Potency [16] | Potency [17] | Potency [18] | outcome [7] | Potency [19] | outcome [20]

COC(=O)Nc1nc2ccc(Sc3ccccc3)cc2[nH]1
inactive: activity change, negative = inhibition [1] 1.3% and 6.61% | activity change, negative = inhibition [2] -6.14% | activity, negative = inhibition [3] 1.46% and -3.37% | Potency [4] > 20.6 µM | Potency [5] > 20.6 µM | Potency [6] | outcome [7]

Cc1cccc(Nc2ccncc2S(=O)(=O)NC(=O)NC(C)C)c1
inactive: activity change, negative = inhibition [1] -9.3% | activity change, negative = inhibition [2] -2.46% | activity, negative = inhibition [3] -16.6% | Potency [4] > 20.6 µM | Potency [5] > 20.6 µM | Potency [6]

Cc1cc(NS(=O)(=O)c2ccc(N)cc2)no1
inactive: activity change, negative = inhibition [1] 3.59% and 0.387% | Potency [8] > 92 µM | Potency [9] > 92 µM | Potency [10] > 92 µM | Potency [11] > 92 µM | Potency [12] > 92 µM | activity change, negative = inhibition [2] 1.34% and -21.2% | activity, negative = inhibition [3] 2% and 5.36% | Potency [4] > 20.6 µM | Potency [5] > 20.6 µM | Potency [6] | Potency [13] | activity change, negative = cytotoxicity [14] -14.5% | Potency [15] | Potency [16] | Potency [17] | Potency [18] | outcome [7] | Potency [19] | outcome [20]
